# Screening data deposited in PubChem BioAssay by National Center for Advancing Translational Sciences (NCATS).
# The list is not random: actives were taken first. Their share in the collection is about 1.3%.
# IL-2 act: activators of IL-2; IL-2 activation reporter assay, cell-based qHTS; stimulated with anti-CD3/CD4/CD28 beads; in transgenic mouse T cells; AID 652025; activation, % (series mostly up to about 46 µM); 360,000 tested, 0.065% active; in the data active = activation above about 50%; inconclusive = mostly about 30% to 49%; note: 0% is about no effect
#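 First, unstimulated transgenic mouse T cells were exposed to compound for 60 min. Next, anti-CD3/anti-CD4-coated beads with anti-CD28 were added. Finally, after 18 h at 37 degrees C, EGFP and DsRed were imaged.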
# TCR activator: activators of T cell receptors | primary human leukocytes, anti-CD3, IL-2 HTRF, 48 h | Potency, µM (doses to about 9.22 µM), inactives show top-dose activation of IL-2 secretion, usual class: activators | 330,000 tested, under 10 active | AID 504894; note: % of control where 0% means no effect
#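 Using a-CD3 beads without co-stimulation, primary human leukocytes were exposed to compounds for 48 hr. An HTRF IL-2 kit measured the cytokine, with europium-to-d2 energy transfer producing emission at 665nm upon 320nm excitation.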
# BRCA1 expr act: activators of BRCA1 expression; MCF7-BRCA1-FFLuc reporter, luminescence, 48 h; response scale: scaled: vehicle 0%, 10 µM genistein 100%; Potency, µM (highest dose often 46.1 µM), without a hit: top-dose activation, most hits filed as activators; 380,000 tested, 1.1% active; AID 624202; note: potency is the fitted concentration of half-maximal effect; nearly all actives have a fitted effect of over 80% in size
#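 Activators of BRCA1 expression were detected as increased firefly luciferase luminescence in engineered MCF7 cells after 48 h compound incubation. Signals were scaled to genistein 10 microM as full activation.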
# p53 reactivation: restores transcriptional activity of mutant p53; H1299 p53-A138V BP100-luciferase reporter, luminescence, 24 h; Potency, µM (top dose mostly 92.2 µM), without a hit: at the top dose activity change, positive = activation, usual class: activators; 320,000 tested, 0.063% active; AID 504706; note: potency is the fitted concentration of half-maximal effect; % of control where 0% means no effect; nearly all actives have a fitted effect of over 45% in size
#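 H1299 (p53-null), stable ts p53-A138V + BP100-Luc; 1000 cells/well, Opti-MEM/10% FBS; cpd 4 pt, 1:5; 24 h, 37 deg C, 5% CO2; detection reagent 10 min RT; luminescence.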
# Mito fusion act: mitochondrial division inhibition or fusion activation; Potency, µM (highest dose often 46.1 µM), inactives show at the top dose growth rescue (activation), most hits filed as activators; 320,000 tested, 0.23% active; S. cerevisiae fusion-defective mutant growth rescue, CellTiterGlo 48 h; note: potency is the fitted concentration of half-maximal effect; % of control where 0% means no effect; nearly all actives have a fitted effect of over 45% in size
#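 Luminescent cell viability in 1536-well qHTS format served as the measure of rescued growth in ts fusion-mutant S. cerevisiae cultured on non-fermentable YPEG for 48 hours at 37C.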
# * marks the source's active call; other numbers are inactive results; ? = inconclusive; . = not tested or not shown; [ ] = remark or other dose. Unless noted, calls come from the whole dose curve; as a rule, active = well fitted curve in the direction sought with a large enough effect; inconclusive = small, poorly fitted or top-dose-only effect, or another doubt; inactive = no such curve, though single readings can be large; an effect the other way counts as inactive or inconclusive.
SMILES,IL-2 act,TCR activator,BRCA1 expr act,p53 reactivation,Mito fusion act
CN1CCN(c2ccc(-c3cc(O)c4ncccc4c3)cc2)CC1,.,.,.,.,-1.6%
Clc1ccc(COc2ccccc2-c2ccnc3ncnn23)cc1,0.3,-1.5%,11.2µM*,9.0%,4.9%
Clc1cccc(CSc2ncnc3c2ncn3C2CCCCO2)c1 (stereo not given),0.3,0.1%,5.62µM*,.,.
COc1cc(CN(C(=O)COc2ccccc2)c2ccccn2)cc(OC)c1OC,.,.,0.0%,.,.
COc1ccc(-c2cc(-c3cc(F)ccc3O)[nH]n2)cc1OC,-4.1,-3.4%,10µM*,8.2%,13.2%
CC(C)(C)c1ccc(C(=O)CCCN2CCC(OC(c3ccccc3)c3ccccc3)CC2)cc1,.,.,.,.,-56.6%
O=C(CSc1nnc(NC2CCCCC2)s1)Nc1ccc2c(c1)C(=O)c1ccccc1C2=O,-0.6,-2.8%,4.47µM*,19.1%,10.2%
CCCCCCCCCCN(CCCCCCCCCC)c1ccc(/C=C/c2ccnc3ccccc23)cc1,.,.,2.2%,.,.
COc1ccc(/C=C/c2nnc(NC(=O)COc3cccc(C)c3)s2)cc1,-1.7,-0.2%[46.1 µM],4.47µM*,-1.8%,-0.1%
O=C(N/N=C/C=C\c1ccco1)c1cccs1,0.9,3.8%,7.08µM*,12.8%,-1.2%
CCC(C)c1ccc(NC(=O)N2CCOCC2)cc1 (stereo not given),-0.4,.,10µM*,-2.9%,8.1%
CCOC(=O)c1ccc(N2Cc3ccccc3C2=NC(=O)c2cccs2)cc1,4.4,-3.0%[46.1 µM],10µM*,?,8.6%
Cc1ccc(C)c(Nc2nc(NCc3ccco3)nc3nccnc23)c1,.,.,12.0%,.,.
CC1(C)CCc2cc(S(=O)(=O)N3CCN(S(=O)(=O)c4c(F)cccc4F)CC3)ccc2O1,7.8,-0.4%,7.94µM*,?,.
Cc1cc(OCc2cc(C(=O)N(C)Cc3ccccn3)no2)cc(C)c1Cl,-0.9,0.3%,11.2µM*,2.8%,4.2%
Nc1c(C(=O)N/N=C/c2cccnc2)oc2nc(-c3ccco3)cc(-c3ccco3)c12,3.2,-18.5%,-30.0%,-5.0%,1.0%
O=C(/C=C/c1ccccc1Cl)c1ccc[nH]1,-0.1,3.6%[46.1 µM],8.2%,?,14.1µM*
O=C(Cc1cccs1)Nc1nc(-c2ccccc2)cs1,-2.2,7.2%,-24.2%,?,4.5%
Cc1ccc(OCC(=O)c2ccc3c(c2)CCCC3)cc1C,-0.2,4.0%,4.47µM*,?,4.6%
O=C(CSc1ccccc1)Nc1ccc(-c2nc3ccccc3[nH]2)cc1,0.0,13.4%[46.1 µM],?,.,-4.0%
O=C(c1ccc2c(c1)N(Cc1ccc(F)cc1)C(=O)c1ccccc1S2(=O)=O)N1CCN(Cc2ccccc2)CC1,.,.,-34.8%,.,.
Cc1ccc(S(=O)(=O)N2CCN(c3nc(-n4cncn4)nc4ccccc34)CC2)cc1,.,.,4.1%,.,.
CCCCCn1cc2c(c1-c1ccc(Br)cc1)c(=O)n(C)c(=O)n2C,.,.,-18.1%,.,.
O=C(Nc1ccc2c(c1)OCO2)c1cc(C2CC2)on1,-1.8,-2.8%,4.47µM*,9.3%,-2.5%
Cc1cccc(OCC(=O)Nc2cc(C)c(O)c(-c3nc4ccccc4o3)c2)c1,.,.,-7.5%,.,.
SMILES,IL-2 act,TCR activator,BRCA1 expr act,p53 reactivation,Mito fusion act
Clc1ccccc1OCc1nnc(-c2ccccc2Br)o1,-0.2,1.8%,3.98µM*,?,-2.0%
COc1ccc2c(c1)c1c(c(=O)n(-c3cccc(Cl)c3)c(=O)n1CC(=O)N1CCCC1)n2C,.,.,7.3%,.,.
O=C(CSc1ncn[nH]1)c1ccc2c(c1)OCCO2,-1.0,2.9%,72.7%,27.1%,-8.4%
COc1cccc(-c2nnc3sc(-c4ccco4)nn23)c1,-1.9,-3.5%,8.91µM*,15.1%,2.7%
O=C(Nc1ccc(NC(=O)c2cccs2)c(Cl)c1)c1ccco1,-1.1,-0.4%,-17.1%,-0.2%,5.3%
COC(=O)C(Cc1c[nH]c2ccccc12)NC(=O)c1cncc(Br)c1 (stereo not given),-3.3,-1.6%,-44.7%,-3.5%,-11.2%
O=C(NC1CC1)c1ccc2sc([C@H]3C[C@H](O)[C@@H](CO)O3)nc2c1,-0.1,.,2.4%,.,.
CCOC(=O)C1(Cc2ccccc2Cl)CCN(C(=O)CN2CCOC2=O)CC1,-2.1,1.4%,12.6µM*,6.3%,5.8%
O=C(CC(C(=O)O)n1ccnc1)c1ccc(Cl)cc1 (stereo not given),.,.,-15.4%,.,.
CCOC(=O)c1nnc2cc(-c3ccccc3)nn2c1C,0.0,0.5%,6.31µM*,15.1%,5.6%
Cn1cc(Cl)c(/C(N)=N/OC(=O)c2ccccc2C(F)(F)F)n1,-1.4,-0.9%,11.2µM*,?,7.0%
CC1CCN(c2oc(-c3ccc(OCc4ccccc4Cl)cc3)nc2C#N)CC1,.,.,7.0%,.,.
CCC(C)C(NC(=O)C1CCC(C)CC1)C(=O)NCc1ccco1 (stereo not given),0.6,3.5%,-11.4%,3.3%,35.5µM*
Cc1ccc(C(c2nnnn2Cc2ccccc2)N2CCN(Cc3ccncc3)CC2)cc1 (stereo not given),.,.,-11.6%,.,.
O=C(COC(=O)c1cccs1)Nc1nc(-c2ccccc2)cs1,-0.4,-3.7%[46.1 µM],83.7%,6.4%,-2.5%
CN(CCCc1cnc[nH]1)C(=S)NCCCN(Cc1ccc(Cl)cc1)c1ccc(Br)cn1,.,.,-60.0%,.,.
O=C(Nc1nc(-c2ccc(Cl)cc2)cs1)C1CCCO1 (stereo not given),-0.8,-3.9%,6.31µM*,-3.6%,-1.3%
O=C(CSCc1ccccc1)N1CCN(c2ccccc2)CC1,0.3,-1.8%[46.1 µM],11.2µM*,?,18.3%
O=C(NC(=S)Nc1ccccn1)c1ccc(-c2ccccc2)cc1,-4.1,-2.9%,?,?,-9.8%
Cc1ccc(-c2cc3ccccc3nc2N)cc1,0.0,-0.6%,10µM*,?,-30.1%
COc1cc(/C=N/N2CCOCC2)ccc1OCc1ccc(Cl)cc1,-3.7,3.0%,2.24µM*,1.0%,17.9%
c1cc2c(cc1CNc1ccc(N3CCOCC3)cc1)OCO2,0.2,-27.9%,4.47µM*,?,.
O=C(NCC1CCCO1)c1cc(-c2ccccc2F)no1 (stereo not given),0.9,4.3%,12.6µM*,?,0.0%
O=C(Nc1nc(-c2ccc3c(c2)OCCO3)cs1)c1ccc(Br)o1,1.0,.,4.8%,.,.
Nc1cccc(C(=O)OCC(=O)c2ccccc2)c1,0.6,-1.4%[46.1 µM],7.94µM*,?,0.6%
SMILES,IL-2 act,TCR activator,BRCA1 expr act,p53 reactivation,Mito fusion act
CCC1(CC)Nc2ccccc2C(=O)N1c1ccc(OC)cc1,0.9,15.4%,?,8.6%,-0.8%
Cc1c(C(=O)NC2CCC(C)CC2)oc2ccccc12 (stereo not given),-2.5,-0.1%,5.01µM*,?,3.2%
COc1ccc(-c2nc3ccccc3s2)cc1NC(=O)COc1cccc(C)c1,.,.,-11.8%,.,.
C/C(=N/NC(=O)c1cccs1)c1cccs1,7.2,3.4%,3.55µM*,13.0%,-2.8%
COc1ccccc1N1CCN(/N=C/c2ccc([N+](=O)[O-])cc2)CC1,0.1,2.2%,5.01µM*,.,-1.8%
COc1ccc(C(=O)Nc2ccccc2C(=O)Nc2ccccc2C(=O)O)cc1,-1.1,-3.8%,?,-4.3%,3.9%
O=C(CC(c1cccs1)N1Cc2ccccc2C1=O)Nc1cccc(F)c1 (stereo not given),.,.,1.9%,.,.
Cc1ccc(NC(=O)C(=O)NCC2CCCO2)cc1 (stereo not given),-2.2,1.2%,10µM*,4.6%,-2.0%
CC(C)c1ccc(C(=O)CSc2ncn[nH]2)cc1,-2.6,-11.7%,14.1µM*,?,1.3%
